# Measurements: PubChem BioAssay AID1565 (Sanford-Burnham Center for Chemical Genomics, 2009)
# Out of some 290,000 compounds screened, about 3,200 (1.1%) were called active. The sample holds actives, similar compounds and a random draw of the others, so the mix is not that of the screen. Rule as the data show it: active = inhibition above about 60%; inactive = the rest.
# Target: Phosphoethanolamine/phosphocholine phosphatase (Homo sapiens) (UniProt Q8TCT1)
# Assay: PubChem AID 1565
# Details: recombinant PHOSPHO1, absorbance phosphatase assay; at 13.3 µM; hits give high values
# Sequence of Phosphoethanolamine/phosphocholine phosphatase (Homo sapiens) (Q8TCT1 whole entry, looked up): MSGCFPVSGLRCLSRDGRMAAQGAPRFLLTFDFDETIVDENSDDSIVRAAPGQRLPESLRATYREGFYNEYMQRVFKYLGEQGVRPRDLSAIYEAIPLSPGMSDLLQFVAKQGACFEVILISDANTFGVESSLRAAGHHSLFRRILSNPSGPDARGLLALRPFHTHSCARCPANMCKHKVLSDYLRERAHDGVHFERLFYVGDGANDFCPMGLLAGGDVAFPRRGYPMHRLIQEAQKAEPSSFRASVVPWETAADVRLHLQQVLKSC
row,Compound,inhibition
1,Cc1ccc(NC(=O)COC(=O)C2C3CC4OC(=O)C2C4C3)cc1Cl (stereo unspecified),23.2% (inactive)
2,CCCCNC(=O)CSc1nnc(-c2ccco2)n1C,4.7% (inactive)
3,C=CCCC(=O)Nc1nc(C)c(-c2csc(Nc3ccc(Cl)cc3)n2)s1,-1.4% (inactive)
4,COc1cc(NC(=O)CN(C)S(=O)(=O)c2ccc3nc(C)sc3c2)cc(OC)c1,-3% (inactive)
5,O=C(C1CCCN(S(=O)(=O)c2ccc([N+](=O)[O-])cc2)C1)N1CCCCC1 (stereo unspecified),52.6% (inactive)
6,CC(=O)N[C@@H](C)C(=O)N1CCC(n2nccc2NC(=O)CCCc2ccccc2)CC1,61.6% (active)
7,CC(=O)Nc1ccc(NC(=O)C2CCCN2S(=O)(=O)c2cccc(C(F)(F)F)c2)cc1 (stereo unspecified),24% (inactive)
8,CC1(C)Oc2ccc3ccc(=O)oc3c2/C(=N/O)C1=O,50.4% (inactive)
9,O=S1(=O)N=C(N(CCO)/N=C/c2ccccc2F)c2ccccc21,28.4% (inactive)
10,C=CCn1c(SCc2cc(C(=O)OC)c(C)o2)nnc1-c1ccncc1,86.5% (active)
11,Cc1ccc(S(=O)(=O)N/N=C\c2cc3c(cc2[N+](=O)[O-])OCO3)cc1,-27.6% (inactive)
12,O=C(CSc1nnc(-c2cccs2)n1-c1ccccc1)NCc1ccco1,14.6% (inactive)
13,O=C(CSc1nnc2scc(-c3ccc(F)cc3)n12)NCc1ccco1,67.4% (active)
14,CCCCNC(=O)c1cn(CC)c2cc(N3CCN(C(=O)c4ccco4)CC3)c(F)cc2c1=O,12.7% (inactive)
15,COC(=O)c1ccc(S(=O)(=O)N2CCc3ccccc3C2)cc1,44.4% (inactive)
16,O=C(N/N=C/c1ccccn1)c1cccc(NC(=O)c2ccc(Cl)cc2)c1,41.5% (inactive)
17,CC1CCN(CC(=O)c2c[nH]c3ccccc23)CC1,47.6% (inactive)
18,Nc1nc(-c2ccccc2)cc(-c2ccccc2)n1,19.2% (inactive)
19,O=C(NC1CCCC1)C(=O)c1c[nH]c2ccccc12,62.6% (active)
20,Nc1ccc(C(=O)Nc2ccccc2N)cc1,8.3% (inactive)
21,O=C(CSc1nnc(-c2cccs2)n1Cc1ccccc1)N1CCc2ccccc2C1,78.3% (active)
22,CCOC(=O)c1c(-n2cnnn2)sc(C)c1C,98.7% (active)
23,COC(=O)c1sc(N)c(C(=O)OC)c1COC(=O)CNS(=O)(=O)c1ccc(C)cc1,1.7% (inactive)

row,Compound,inhibition
1,Cc1cc(C)c(C#N)c(N2CCC(C(N)=O)CC2)n1,-42.6% (inactive)
2,CNC(=O)c1ccc(NC(=O)c2cccc(C(F)(F)F)c2)cc1,47.6% (inactive)
3,Cc1nc(NC(=O)c2cccc(Cl)c2)sc1-c1csc(Nc2cccc(Cl)c2)n1,19.2% (inactive)
4,Cc1ccc(-n2nc3c(=O)n(C(C)C(=O)NCc4ccc5c(c4)OCO5)nc(C)c3c2C)cc1 (stereo unspecified),18.3% (inactive)
5,Cn1c(-c2ccc(F)cc2)cnc1SCC(=O)NNC(=O)Cc1ccccc1,10.2% (inactive)
6,COc1ccccc1N1CC(C(=O)Nc2nnc(SCC(=O)NC(C)C)s2)CC1=O (stereo unspecified),-84.3% (inactive)
7,COc1ccc(O)c(/C=N/N=C/c2cccc([N+](=O)[O-])c2)c1,4.2% (inactive)
8,CCOCCCN(C)C1CCN(C(=O)c2oc3ccccc3c2NC(=O)Cc2cccc([N+](=O)[O-])c2)CC1,16.9% (inactive)
9,Cc1ccc(NC(=S)Nc2ccc(F)cc2)cc1,19.2% (inactive)
10,O=c1[nH]c2ccc(S(=O)(=O)N3CCCC3)cc2[nH]1,39.1% (inactive)
11,CCOC(=O)c1c(C)n(C)c2ccc(OC)c(NC(=O)CN3CCC4(CC3)OCCO4)c12,96.8% (active)
12,Cc1ccc(S(=O)(=O)N2CCN=C2SCc2c(F)cccc2Cl)cc1,22.6% (inactive)
13,COc1ccccc1C1/C(=C(/O)c2ccc(OC(C)C)cc2)C(=O)C(=O)N1c1cc(C)on1 (stereo unspecified),-55.7% (inactive)
14,CC1CCN(C(=O)/C(=C\c2ccccc2F)NC(=O)c2ccccc2)CC1,18.7% (inactive)
15,O=C(COC(=O)c1ccc(F)cc1)NCCCc1ccccc1,24.1% (inactive)
16,CC1CCCC(NC(=O)CSc2nccn2C)C1C (stereo unspecified),92.3% (active)
17,CCCCSc1nnc2c(n1)OC=Nc1ccccc1-2,60.8% (active)
18,O=c1/c(=C/c2ccc(CNS(=O)(=O)c3ccccc3)o2)sc2n1CCN=2,97.8% (active)
19,CN(CCc1ccccn1)C(=O)c1ccc(OC2CCN(Cc3ccccn3)CC2)cc1,17% (inactive)
20,CCCCCCC(=O)Nc1nc(C)c(-c2csc(Nc3cccc(OC)c3)n2)s1,104% (active)
21,CC(=O)OCc1cc2cc(C)ccc2[nH]c1=O,-4.1% (inactive)
22,Cc1cccc(NS(=O)(=O)c2ccc(-c3cnc(C4CC4)o3)cc2)c1,36.8% (inactive)
23,Clc1c(OCCCn2ccnc2)ccc2ccccc12,13.9% (inactive)

row,Compound,inhibition
1,CCOC(=O)N1CCN(CC(=O)Nc2ccc(F)cc2)CC1,60.1% (active)
2,Cc1ccc(OCCCC(=O)NC(C)c2ccccc2)c(C)c1 (stereo unspecified),48.4% (inactive)
3,COc1cc(C(=O)OC2CCOC2=O)c([N+](=O)[O-])cc1OC (stereo unspecified),32.3% (inactive)
4,C=CCn1c(-c2sc(-c3ccccc3)nc2C)n[nH]c1=S,27.7% (inactive)
5,Fc1ccc(/C=N/n2c(COc3ccccc3)n[nH]c2=S)cc1,5.5% (inactive)
6,Cc1ccc(-n2c(-c3ccc(Cl)cc3)n[nH]c2=S)cc1,-46.5% (inactive)
7,O=C(CN1CCN(c2ccccc2)CC1)Nc1ccc(F)cc1,27% (inactive)
8,Cc1nnc(SCC(N)=O)n1CC1CCCO1 (stereo unspecified),14.5% (inactive)
9,CN(C)c1cccc(C(=O)N2CCC(n3nccc3NC(=O)C3CCOC3)CC2)c1 (stereo unspecified),27.6% (inactive)
10,Nc1ccc(-c2nnc(-c3ccccc3)o2)cc1,4.2% (inactive)
11,O=C(COc1ccc(S(=O)(=O)N2CCOCC2)cc1Cl)N1CCOCC1,19% (inactive)
12,Cc1nn(C(C)C(=O)NCCC2=CCCCC2)c(=O)c2nn(-c3ccccc3)c(C)c12 (stereo unspecified),54.1% (inactive)
13,CCC(C)c1ccccc1NC(=O)CN(C)CC(=O)Nc1ccccc1SC (stereo unspecified),7% (inactive)
14,S=c1[nH]nc2c3c4c(sc3ncn12)CCCC4,106% (active)
15,O=C(CN1CCN(C/C=C/c2ccccc2)CC1)Nc1ccc(F)cc1F,35.8% (inactive)
16,Cc1nc2ccc(S(=O)(=O)N(C)CC(=O)NC(C)c3ccccc3)cc2s1 (stereo unspecified),64% (active)
17,Cc1ccccc1-c1n[nH]c(=S)n1C,-137% (inactive)
18,COc1ccc(-n2c(-c3ccc(OC)c(OC)c3)n[nH]c2=S)cc1,-135% (inactive)
19,Cc1ccc(Nc2nc(-c3sc(NC(=O)c4ccccc4)nc3C)cs2)cc1,37.9% (inactive)
20,S=c1[nH]nc(-c2cccs2)n1/N=C/c1cccs1,56.2% (inactive)
21,Cc1ccc(C)c(S(=O)(=O)Nc2cccc(-n3cnnn3)c2)c1,34.8% (inactive)
22,CCOc1ccc(NC(=O)C(C)N2C(=O)c3ccccc3C2=O)cc1 (stereo unspecified),24.3% (inactive)
23,CCOC(=O)C1=NN(c2ccc(Cl)cc2)/C(=C/C2=NCCc3cc(OC)c(OC)cc32)S1,63.1% (active)

row,Compound,inhibition
1,O=c1ccc(-c2ccc(S(=O)(=O)Nc3ccccc3)o2)n[nH]1,1% (inactive)
2,Cc1ccc(N(C(=O)CNC(=O)c2ccco2)C(C(=O)NC2CCCC2)c2ccncc2)cc1 (stereo unspecified),43.5% (inactive)
3,COCc1ccc(CN2CCC(Oc3ccc(C(=O)NCc4ccccn4)cc3)CC2)o1,61% (active)
4,Cc1ccc(CN2CCC(n3nccc3NC(=O)CCCc3ccccc3)CC2)o1,2.6% (inactive)
5,C/C(=N\NC(=O)c1ccc2ccccc2c1)c1cccnc1,-19.7% (inactive)
6,Cc1[nH]c(C)c(S(=O)(=O)N2CCN(c3cccc(C(F)(F)F)c3)CC2)c1C(=O)N1CCCC1,12.1% (inactive)
7,O=C1CCC(C(=O)N2CCC(O)(c3ccccc3)CC2)CN1CCc1ccccc1 (stereo unspecified),51.4% (inactive)
8,O=C(Nc1cccc(Cl)c1Cl)c1ccccc1NC(=O)C1CC=CCC1C(=O)O (stereo unspecified),12.3% (inactive)
9,O=C(C1CC1)N1N=C2CCCCC2C1(O)C(F)(F)F (stereo unspecified),60.9% (active)
10,Cc1cccc(-n2nc3c(c2NC(=O)c2cc4ccccc4o2)CS(=O)(=O)C3)c1,12.5% (inactive)
11,Cc1cc(=O)oc2c3c(cc(OCC(=O)NCc4ccccn4)c12)OC(C)(C)CC3,34.3% (inactive)
12,COc1ccc(Cc2nnc(SCC(=O)c3cccc([N+](=O)[O-])c3)n2C)cc1,76.3% (active)
13,CCN(c1cccc(C)c1)S(=O)(=O)c1ccc(-c2coc(C)n2)cc1,-0.1% (inactive)
14,COc1ccc2[nH]c(C(=O)N/N=C/c3cc(OC)c(OC)c(OC)c3)cc2c1,9.8% (inactive)
15,CC(NC(=O)c1ccccc1C(=O)O)c1ccc(-n2ccnc2)cc1 (stereo unspecified),8.3% (inactive)
16,Cc1ccc(-c2csc3nnc(SCC(=O)NCc4ccco4)n23)cc1,17.6% (inactive)
17,CCc1ccc(/C=N/NC(=O)c2nnn(-c3nonc3N)c2CN2CCc3ccccc32)cc1,23.3% (inactive)
18,C/C=C(/C)C(=O)OC1Cc2c(ccc3ccc(=O)oc23)OC1(C)C (stereo unspecified),8.5% (inactive)
19,Cc1cc2nnc(SCC(=O)N3CCN(c4ccccc4)CC3)n2c(N)n1,40.7% (inactive)
20,Cc1ccc(OCC(=O)NC(C)c2ccccc2)cc1C (stereo unspecified),-16.6% (inactive)
21,Cc1ncn(C23CC4CC(CC(O)(C4)C2)C3)n1,12.9% (inactive)
22,COc1ccc(OCc2nnc3n2N=C(c2ccccc2)C(CC(=O)O)S3)cc1 (stereo unspecified),-69.6% (inactive)
